# In PubChem BioAssay (Tox21):
# Results filed as inconclusive are left out. Where a call stands in place of a potency, no number is given. Active and inactive are the calls of the source. Calls follow the shape of the full dose curve.
# Target: Acetylcholinesterase (Homo sapiens) (UniProt P22303)
# Experiment: Acetylcholinesterase (AChE) small molecule antagonists: colormetric cell-based qHTS assay (AID 1347395); also: nearly all actives have a fitted effect of over 30% in size
# Conditions: SH-SY5Y cells AChE activity, colorimetric (Ellman); series mostly up to 115 µM
# Summary of the method: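 SH-SY5Y cells attached overnight, exposed to compound 30 min at 37 C, then given DTNB/acetylthiocholine; after 90 min at 37 C, colorimetric thiocholine read gives cellular AChE activity.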
# Acetylcholinesterase (Homo sapiens), sequence (P22303 whole entry, looked up): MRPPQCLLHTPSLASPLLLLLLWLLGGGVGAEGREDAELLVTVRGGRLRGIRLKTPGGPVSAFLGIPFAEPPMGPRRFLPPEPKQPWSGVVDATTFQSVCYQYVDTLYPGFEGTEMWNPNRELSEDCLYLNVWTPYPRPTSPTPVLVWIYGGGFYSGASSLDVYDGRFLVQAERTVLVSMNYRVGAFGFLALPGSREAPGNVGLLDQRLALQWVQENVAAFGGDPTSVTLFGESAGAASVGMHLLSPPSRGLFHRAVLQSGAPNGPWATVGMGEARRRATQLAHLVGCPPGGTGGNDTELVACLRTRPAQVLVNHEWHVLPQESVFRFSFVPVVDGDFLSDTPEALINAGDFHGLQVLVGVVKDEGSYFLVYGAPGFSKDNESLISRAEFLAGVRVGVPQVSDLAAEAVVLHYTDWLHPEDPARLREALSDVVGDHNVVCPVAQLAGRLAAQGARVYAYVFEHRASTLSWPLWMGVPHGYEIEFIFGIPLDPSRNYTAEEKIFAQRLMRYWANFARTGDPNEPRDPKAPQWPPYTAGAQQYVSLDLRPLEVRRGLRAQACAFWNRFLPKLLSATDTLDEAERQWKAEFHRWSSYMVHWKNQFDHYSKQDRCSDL
row,SMILES,Potency
1,Cc1ccc2ccc(Cl)cc2n1,inactive
2,O[C@@H]([C@H](O)[C@H](O)CBr)[C@H](O)CBr,inactive
3,CO[C@@]1(NC(=O)CSC[C@@H](N)C(=O)O)C(=O)N2C(C(=O)O)=C(CSc3nnnn3C)CS[C@@H]21,inactive
4,O=Cc1ccccc1[N+](=O)[O-],inactive
5,Cc1ccc(Nc2c(F)cccc2Cl)c(CC(=O)O)c1,inactive
6,COC(=O)CCCCC(CCSS/C(CCO)=C(\C)N(C=O)Cc1cnc(C)nc1N)SC(C)=O (stereo not drawn),inactive
7,CN(C)C(=O)Nc1ccc(Cl)c(Cl)c1,inactive
8,CCCc1ccc(OCC(=O)N2CCN(C(=O)COc3ccc(CCC)cc3OC)CC2)c(OC)c1,inactive
9,CC(C)(CO)C(O)C(=O)NCCCO (stereo not drawn),inactive
10,CCCCCCCCSCCO,inactive
11,Cc1ccc(Cl)cc1N,inactive
12,OC(Cn1cncn1)(Cn1cncn1)c1ccc(F)cc1F,inactive
13,Cc1ccc(C=O)cc1,inactive
14,CCCc1ncc(C(=O)O)s1,inactive
15,O=S(=O)(O)c1ccc(Cl)cc1,inactive
16,c1ccc2c(c1)-c1cccc3c1c-2cc1ccccc13,inactive
17,CCCCCCCCCCCCCC(=O)OCC,inactive
18,CN=C(NC#N)Nc1ccc(C2=NNC(=O)CC2C)cc1 (stereo not drawn),inactive
19,CC[N+](CC)(CC(=O)Nc1c(C)cccc1C)Cc1ccccc1 (tested in a mixture with another compound),inactive
20,COC(C)(C)CCO,inactive
21,CCCCOC(=O)C(C)OC(=O)CCC (stereo not drawn),inactive
22,NC(N)=Nc1nc(CSCC/C(N)=N/S(N)(=O)=O)cs1,inactive
23,O=C(O)CCNC(=O)c1ccccc1,inactive
